For 25 molecules, egg-laying rate results are on record in the supplement of paper PMC9402605.

± gives the standard deviation of the averaged measurements.

In this experiment the test system is Caenorhabditis elegans N2. Description: egg-laying rate relative to DMSO control (serotonin + nicotine background) (fraction of control); higher = more egg-laying. The following applies: background: 12.3 mM serotonin + 7.7 mM nicotine; 60 µM; 1 h. As for the experimental part: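 About 20 young-adult wild-type C. elegans (N2) per well in 96-well plates were exposed to 60 uM compound for 1 h at room temperature, either in M9 buffer (to find stimulators) or in 12.3 mM serotonin + 7.7 mM nicotine (NS, to find inhibitors). Eggs per worm per hour were counted by automated imaging and normalised to the mean of proximal DMSO control wells. Values average the primary screen and two retests of the worm-active (wactive) Egl modulators.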
`Clc1ccc(-c2cn3ccsc3n2)cc1` [wact-1]: the egg-laying rate was found to be 0.584 ± 0.24.

For the molecule `O=C(Nc1cccc(Cl)c1)N1CCN(c2ccc([N+](=O)[O-])cc2)CC1` [wact-31], the egg-laying rate was determined as 1.03 ± 0.29.

In the case of `Ic1cccc(-c2nnc(-c3ccccc3)o2)c1` [wact-51], the egg-laying rate came to 0.995 ± 0.094.

With `CCCCOC(=O)Nc1ccc([N+](=O)[O-])cc1` [wact-419], the egg-laying rate was found to be 0.733 ± 0.18.

For `c1csc(-c2cnc3ccccc3n2)c1` [wact-21], the egg-laying rate turned out to be 0.816 ± 0.081.

As to `O=[N+]([O-])c1ccc(N2CCN(CC3CCCCC3)CC2)cc1` [wact-45], the egg-laying rate worked out at 0.994 ± 0.16.

Consider `Fc1ccc(-c2cn3ccsc3n2)cc1` [wact-433], for which the egg-laying rate stood at 0.471 ± 0.016.

As to `COc1ccc(C=Cc2ccccn2)cc1` [wact-622], the egg-laying rate was determined as 0.373 ± 0.18.

For `O=[N+]([O-])c1ccc(-n2ccc3ccccc32)cc1` [wact-213], the egg-laying rate was determined as 0.444 ± 0.061.

Regarding `O=[N+]([O-])c1ccc(N2CCc3ccccc3C2)nc1` [wact-421], the egg-laying rate is 0.435 ± 0.099.

For `CCc1ccc(-c2cn3ccsc3n2)cc1` [wact-434], the egg-laying rate was 0.474 ± 0.18.

For the molecule `O=[N+]([O-])c1ccc(N2CCN(CC3CC=CCC3)CC2)cc1` (stereo not given) [wact-47], the egg-laying rate was 1.13 ± 0.076.

For `Cc1ccn2cc(-c3ccc(F)cc3)nc2c1` [wact-436], the egg-laying rate was determined as 0.478 ± 0.25.

Take `CCOc1ccc(C(=O)c2cccs2)cc1` [wact-471]: the egg-laying rate came out at 1.02 ± 0.22.

For `Cc1ccccc1C(=O)NCCc1ccccc1` [wact-406], the egg-laying rate turned out to be 0.394 ± 0.22.

Consider `Cc1ccc(-c2cnc(-c3ccncc3)o2)cc1` [wact-23], for which the egg-laying rate stood at 0.55 ± 0.19.

Take `CCC1CCC(N2CCN(c3ccc([N+](=O)[O-])cc3)CC2)CC1` (stereo not given) [wact-6]: the egg-laying rate stood at 0.999 ± 0.56.

For the molecule `CCSc1nnc(-c2ccc(Cl)cc2Cl)o1` [wact-4], the egg-laying rate stood at 0.795 ± 0.052.

Regarding `c1ccc(CSc2nnc(-c3ccccc3)o2)cc1` [wact-38], the egg-laying rate worked out at 0.966 ± 0.24.

With `Cc1ccccc1C(=O)NCCSC1CCCCC1` [wact-494], the egg-laying rate is 0.524 ± 0.2.

Turning to `O=C1CC(N2CCN(c3ccc([N+](=O)[O-])cc3)CC2)C(=O)N1c1ccccc1F` (stereo not given) [wact-56], the egg-laying rate was 1.06 ± 0.17.

As for `O=C(Nc1ccc(I)cc1)c1ccco1` [wact-27], the egg-laying rate amounted to 0.759 ± 0.099.

Take `O=[N+]([O-])c1ccc(N2CCN(CC3CC4C=CC3C4)CC2)cc1` (stereo not given) [wact-46]: the egg-laying rate is 1.34 ± 0.22.

Consider `Brc1cccc(-c2cn3ccccc3n2)c1` [wact-435], for which the egg-laying rate was determined as 0.712 ± 0.25.

Consider `O=[N+]([O-])c1ccc(CSc2ccc(Cl)cc2)cc1` [wact-3], for which the egg-laying rate stood at 0.473 ± 0.36.
